# Data published in ChEMBL document CHEMBL3988442, “University of Dundee, Small-Polar-MMV Screening Library” (2021).
# In all, about 48,000 compounds went through this assay and about 13,000 (27%) showed an effect of 50% or more. Some of the results follow.
# System: Wolbachia pipientis
# Assay: Anti-Wolbachia Cell-Based Screen
# Type: functional
# Design: scale not given: in the data most compounds retested in dose-response had high values
# Conditions: 5 µM
row,SMILES,Percent Effect [%]
1,CCc1cnc(C)nc1NCCN1CCC(O)CC1,8.36
2,O=C(c1cscn1)N1CC[C@H]2[C@@H]1CCC(=O)N2c1ccccc1,5.214
3,O=C(c1ccnnc1)N1CCO[C@H]2[C@H](Oc3cccnc3)CC[C@@H]21,84
4,O=C(CN1CCc2cncnc2C1)NC(C1CC1)C1CC1,0.03163
5,O=C(CC1CC1)NCc1cn2c(n1)CN(Cc1cccc(F)c1)CC2.O=C(O)C(F)(F)F,2.246
6,CNC(=O)c1cnc2c(C)csc2c1,142.5
7,O=C1CCC[C@]2(CN(S(=O)(=O)N3CCCCC3)C[C@H]2c2cccnc2)N1,175
8,O=C(NCc1nc(-c2ncccn2)no1)c1ccc(C2CCCO2)s1 (stereo unspecified),1.896
9,c1ccc(-c2nc(CCNCc3ccccn3)co2)cc1,85.74
10,CNC(=O)N1CCC(=Cc2ccccc2)CC1,-5.2
11,CCS(=O)(=O)N1CC[C@H]2OCC[C@@]2(c2nnc(C)o2)C1,3.137
12,CCC(C)NC(=O)CN1CCC2(CC1)OCCO2 (stereo unspecified),3.422
13,COCc1ccc(C(=O)N2CCC(Oc3ccccc3)(C(=O)O)CC2)o1,-4.026
14,CC(C)CN1CC(c2nc(CCc3ccccc3)n[nH]2)CC1=O (stereo unspecified),6.531
15,O=C(CCc1cccc(F)c1F)N1CCN(Cc2ccco2)CC1,9.986
16,CCOc1c(CNCCCn2ccnc2)cc(Cl)cc1OC.Cl.Cl,2.415
17,COc1cccc(CN(C)Cc2[nH]c3ccccc3c2C)c1O,10.98
18,c1ccc2c(c1)CN(c1ncnc3c1CCNC3)CCO2,-28.26
19,CC(C)c1cc(C(=O)N(c2ccc(F)cn2)C2CCOCC2)nn1C,-15.95
20,COC(=O)CNC(=O)CSCc1nc(O)c2c(C)c(C)sc2n1,7.048
21,COc1cccc(-c2ccc3nc(C4CCN(C(C)=O)CC4)nn3c2)c1,108.3
22,Cn1ccnc1COc1ccc(CN2CCC(C(N)=O)CC2)cc1,122.5

row,SMILES,Percent Effect [%]
1,Cc1nnc(C(C)Nc2cccc(COCC(F)(F)C(F)F)c2)o1 (stereo unspecified),6.562
2,Cn1cc(C2(C)CN(C(=O)COc3ccccc3F)CCO2)cn1 (stereo unspecified),-6.052
3,Nc1ccnc(-c2cc(NC3CCNCC3)nc3[nH]ccc23)c1,10.25
4,CC(C(=O)NCc1cccc(N2CC=CC2)c1)n1cccn1 (stereo unspecified),-4.465
5,CN(Cc1cccnc1)[C@@H]1CN(C(=O)c2ccno2)[C@@H]2CCCO[C@H]12.O=C(O)C(F)(F)F.O=C(O)C(F)(F)F,103.3
6,Cc1ccc(C(=O)NC2CCCN(c3ncccn3)C2)cn1 (stereo unspecified),6.467
7,Cn1cc(-c2cnc3n2CCC32CCN(S(C)(=O)=O)CC2)cn1,7.243
8,Cc1ccc2c(c1)SCC(=O)N2CC(=O)N1CCCC1c1nccs1 (stereo unspecified),15.48
9,CCN1C(=O)[C@H]2CN(Cc3cccnc3)C[C@H]2C12CCN(C(C)=O)CC2,-22.31
10,Cc1cc(NC(=O)CN(C)C2CCCN(c3cccnn3)C2)n(C)n1 (stereo unspecified),-4.115
11,Cn1ccc(CN2CCC3(CCCN3CC3CC3)CC2)n1.O=C(O)C(F)(F)F.O=C(O)C(F)(F)F,89.46
12,Cc1noc(C(C)C)c1C(=O)NCC(c1ccsc1)N(C)C (stereo unspecified),-2.505
13,CS(=O)(=O)c1ncc(CN2CCCC(C(N)=O)C2)n1CC1CCCCC1 (stereo unspecified),6.801
14,NC(=O)C1CCN(C(=O)c2cc(Br)ccc2-n2cnnn2)CC1,120.4
15,CCC[C@H]1CN(S(C)(=O)=O)C[C@@H]1NC(=O)CCCn1ccnc1,0.7566
16,O=C(Nc1ccc(-n2cncn2)c(F)c1)C1CCN(C(=O)C2CC2)CC1,-16.72
17,COCCNC(=O)c1ccc(NCc2csc(C)n2)cc1Cl,103.1
18,COc1cc2nc(NCc3cc(C)on3)nc(N)c2cc1OC,-8.416
19,CCn1ccnc1CN(C)C(C(=O)O)c1ccc(C(C)(C)C#N)cc1 (stereo unspecified),-18.43
20,O=C(O)C(F)(F)F.O=C(c1cscn1)N1CC[C@@H]2[C@@H]1CCN2C1CCOCC1,97.96
21,O=c1c2cccc(C(F)(F)F)c2ncn1C1CCNC1 (stereo unspecified),-5.057
22,N#Cc1ccccc1N1CCCN(C(=O)CCn2cccn2)CC1,-8.555

row,SMILES,Percent Effect [%]
1,CNC(=O)C1CCCN(C(=O)NCCC2Cc3ccccc3C2)C1 (stereo unspecified),-25.4
2,Cc1cc(C)n2nc(C(=O)N3CCCC4(CCOC4)C3)cc2n1 (stereo unspecified),-5.928
3,Cc1nc(CN2C[C@@H]3CN(C(=O)NC(C)C)C[C@@H]3C2=O)cs1.O=C(O)C(F)(F)F,4.242
4,OCc1ccncc1NCc1cnc(-c2ccccn2)s1,-4.749
5,COC(=O)CCNC(=O)c1cc(Br)c2c(c1)OCCO2,-24.52
6,O=C(CN1CCCC1Cn1cncn1)Nc1cccnc1 (stereo unspecified),-2.58
7,Cc1ccc(C(=O)N2CCC3(CC2)NC(=O)CC3c2ccccc2)cn1.O=C(O)C(F)(F)F (stereo unspecified),15.96
8,Cl.Cl.Cl.O[C@@H]1C[C@@](CNCc2ccccn2)(COc2cccnc2)C[C@@H]1O,-17.47
9,COc1ccc(-c2noc([C@@H](C)NC(=O)NC(C)(C)C)c2C(=O)O)cc1,-18.05
10,COCCN(Cc1ccsc1)C(=O)c1c(C)cc(C)[nH]c1=O,-10.51
11,Cc1cccc(Cn2nc(C3CCNCC3)n(-c3ccccc3)c2=O)c1,2.339
12,COc1ccc(OC)c(C(C)Nc2nc3c(C)nn(C)c3c(=O)n2C)c1 (stereo unspecified),-10.12
13,CCOCCNCc1cc(O)c2cc(C)ccc2n1,-3.741
14,CN1CCc2ncc(CNc3cc(N(C)C)ncn3)n2CC1.O=C(O)C(F)(F)F,-9.651
15,NC(=O)C1CCN(C(=O)CCSCc2ccc(Cl)c(Cl)c2)CC1,148.4
16,CCc1nccn1CC(=O)N1C[C@H]2CC[C@@H]1CN(c1ncccn1)C2,11.21
17,COc1cccc(CN2CC[C@H](c3nnc(C)o3)C2)c1,12.81
18,Cc1ncoc1C(=O)N1CCCC(C(=O)c2cccc(OC(C)C)c2)C1 (stereo unspecified),-0.1018
19,CC(C)C(NC(=O)Nc1ccccn1)c1cccs1 (stereo unspecified),56.05
20,O=C(c1cc2c(s1)CCOC2)N1CCCCC1Cn1cccn1 (stereo unspecified),96.86
21,O=C(c1c2c(N3CCOCC3)ncnc2n2ccccc12)N1CCCC1,-0.1651
22,Cc1noc(C[C@@H]2COC[C@H]3CN(S(=O)(=O)C4CC4)C[C@@H]23)n1,6.683

row,SMILES,Percent Effect [%]
1,CCC(C(=O)NCc1csc(-c2ncccn2)n1)n1cccn1 (stereo unspecified),6.719
2,CCN(Cc1ccc2c(c1)OCO2)C(=O)c1ccc(C)[nH]c1=O,-8.548
3,CC(NCC1=Cc2cc(Cl)ccc2OC1)c1nnc2n1CCCC2 (stereo unspecified),8.386
4,CCc1ccc(C(=O)NCc2ccnc(C)n2)cc1,0.2592
5,Cc1ocnc1C(=O)N1CCN(C(=O)CC(C)C)[C@@H]2CS(=O)(=O)C[C@@H]21,-7.127
6,Cc1ccsc1CNC(=O)NC1CCCc2c1cnn2CCO (stereo unspecified),0.2453
7,CN1CCCN(C(=O)NCCNc2ncccc2C#N)CC1,-11.99
8,COC[C@@]12CC[C@@H](N3CCOCC3)C[C@H]1CCN(c1ccc(Cl)cn1)C2,-5.579
9,Cn1ncc(N2CCOC(CCNC(=O)CO)C2)cc1=O (stereo unspecified),110.6
10,COc1cccc(N2CCN(Cc3ccc4occc4c3)CC2=O)c1,113.8
11,NC(=O)CN1C(=O)CO[C@H]2CN(Cc3ccccc3)C[C@H]21,-7.855
12,NCC1CCC2(CCN(C(=O)c3ccccn3)CC2)CO1.O=C(O)C(F)(F)F.O=C(O)C(F)(F)F (stereo unspecified),112.6
13,CC1=C(CCN2C[C@H](O)[C@@H](N3CCOCC3)C2)C(C)(C)CCC1,0.7691
14,CCCN1CCC(N2CCN(c3cc(C)nc(COC)n3)CC2)CC1,-8.34
15,CCc1nc(CN2CCN(C(C)c3nc(C4CC4)no3)CC2)no1 (stereo unspecified),112.7
16,COc1ccccc1C1Cn2c(C)cnc2CN1Cc1c[nH]nc1C (stereo unspecified),184.6
17,Cc1nc2c(c(NCc3ccccc3)n1)CCN(C(=O)NC(C)C)CC2,7.807
18,Cc1noc(C)c1CN(C)C(=O)CCOc1ccc(Cl)cc1,13.27
19,Cc1ccc(CN2Cc3ccccc3O[C@]3(CC[C@H](CO)CC3)C2)o1.Cl,111.4
20,COc1cc(/C=C/c2ncc(C(=O)O)s2)cc(Cl)c1O,10.97
21,COc1ccccc1OCCC(=O)N1CCCC1Cn1cc(C)cn1 (stereo unspecified),-7.788
22,O=C(c1cccnc1)N1C[C@@H]2OCC(=O)N(Cc3cccnc3)[C@@H]2C1,-21.42

row,SMILES,Percent Effect [%]
1,Cc1noc(C)c1CCC(=O)N1CCN(CCn2cccn2)CC1,-16.11
2,O=c1oc(-c2ccc(F)cc2)nn1CN1CCN(C2CCCC2)CC1,-7.879
3,CC(C)N1CCC(NC(=O)NCc2cccnc2)C1 (stereo unspecified),-0.2987
4,O=C(O)C(F)(F)F.c1csc(CN2CCc3ncnc(C4CCOC4)c3CC2)n1 (stereo unspecified),8.568
5,Cc1nc(C(=O)N2CCCC(n3cncn3)C2)cs1 (stereo unspecified),-4.147
6,Cc1noc(C)c1C(C)NC(=O)N1CCN(c2cccs2)CC1 (stereo unspecified),5.123
7,Cc1nc(C)c(C(=O)N(C)Cc2cnn(C)c2)s1,-4.031
8,CN(C)CCN(C)C1CCN(C(C(=O)O)c2ccc(F)c(Cl)c2)CC1 (stereo unspecified),97.08
9,COc1cccc(CN2CCC(Cc3cnc(CN(C)C)cn3)CC2)c1,111.9
10,CCOCc1nc(CSc2ccncc2)n(C)n1,-5.223
11,CCc1noc(C(C)N2CCN(Cc3ncc(C(C)(C)C)o3)CC2)n1 (stereo unspecified),-21.42
12,COC(=O)N1CC[C@@]2(O)CCCC[C@H]2[C@@H]1c1ccc2c(c1)OCO2,122.6
13,Cc1csc2c(N3CCC(NCCCc4ccncc4)CC3)ncnc12,-7.721
14,Cc1ccccc1[C@@H]1CN(Cc2ccc(C(F)(F)F)nc2)C[C@H]1C(=O)O,28.6
15,CCn1cnnc1CNC(=O)N1CCC(C(=O)NC)CC1,-5.598
16,NCC1Cc2cc(Cl)cc(-c3cncc(C(=O)N4CCCCC4)n3)c2O1 (stereo unspecified),0.4481
17,CCC1=N[C@@]2(CC[C@@H]3CN(Cc4ccccc4C)C[C@@H]32)C(=O)N1C.O=C(O)C(F)(F)F,114.6
18,CCOC(=O)N1CCN(Cc2ccc(OCc3nccn3C)cc2)CC1,3.799
